The supplement of paper PMC6555819

Legend:
Assay in all cases: PBM binding z-score (relative to random genomic background probes); higher = stronger binding; sequences stand for … in GC…GCGATTGACAGCGTAGAATGAAGG
[1] = test system: RARb homodimer (NR concentration 270 nM)
Outline: (§1)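 Binding z-scores were set against random background probes. The data came from custom Agilent 4×180K protein-binding microarrays carrying double-stranded probes with 34-nt variable regions, incubated 1 h with ligand-free nuclear receptor dimers. Partner-specific antibodies detected binding, and scanned fluorescence was regression-normalized.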

[2] = test system: RARg:RXRa (NR concentration 270 nM, RXRa partner concentration 90 nM)
Outline: as §1

[3] = test system: RARg homodimer (NR concentration 270 nM)
Outline: as §1

[4] = test system: RXRa DBDmut IVT, anti-RXR (DBD mutation: RXRa K156A/R161A, NR concentration 90 nM)
Outline: as §1

[5] = test system: RXRa homodimer (NR concentration 180 nM)
Outline: as §1

[6] = test system: THRa:RXRa (NR concentration 90 nM, RXRa partner concentration 90 nM)
Outline: as §1

[7] = test system: THRa homodimer (NR concentration 90 nM)
Outline: as §1

[8] = test system: VDR homodimer (NR concentration 270 nM)
Outline: as §1

| Sequence | PBM binding z-score [1] | PBM binding z-score [2] | PBM binding z-score [3] | PBM binding z-score [4] | PBM binding z-score [5] | PBM binding z-score [6] | PBM binding z-score [7] | PBM binding z-score [8] |
| --- | --- | --- | --- | --- | --- | --- | --- | --- |
| CGTCAAAGTTCCACTAAGGTAACGTAAAGCACGC | 0.376 | 0.418 | 0.398 | 0.475 | 0.357 | 4.02 | 1.69 | 0.238 |
| ATATTTAGGTTAGCTGGGGTCATTCAGACTAGGC | 3.93 | 4.05 | 3.26 | 2.19 | 5.09 | 5.1 | 4.01 | 6.12 |
| ACTCGGAGGACAAAGGTCTGAGCTACGCCAGTGA | 0.62 | 0.869 | 0.954 | 0.352 | 0.0538 | 0.538 | -0.424 | -0.296 |
| ACTAGCAGGCCAAGTTTGGATCACTCAAACAAAG | -0.0539 | -0.0446 | 0.341 | -0.14 | -0.454 | -0.0937 | -0.67 | -0.0821 |
| CCTAATGGGCCATTCAGAGGTCATTGATCATATG | 4.03 | 4.62 | 2.88 | 1.45 | 4 | 3.16 | 1.19 | 3.03 |
| CCTCGGAGGACCACAGGAGGTCAGAGCTGCCAGA | 3.17 | 2.2 | 2.01 | -0.446 | 1.85 | 2.76 | 0.73 | 0.746 |
| CGAACGATGGCATGAGTTGATAGCAAATGCCGAT | -0.482 | -0.189 | -0.00968 | 0.0712 | 0.135 | -0.2 | -0.806 | 0.233 |
